FBW7 activator = FBW7 E3 ligase activators, primary screen, biochemical, AlphaScreen, human; AlphaScreen FBW7–phospho-cyclin E peptide binding, activator screen; 0.13% of 650,000 active; F-box/WD repeat-containing protein 7 (Homo sapiens), Q969H0; normalized activity (activation), % at 26.1 µM; in the data active = normalized activity above about 1.9%;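 note: purified mutant Fbw7 with reduced substrate affinity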
GPR151 activ = activators of human GPR151, primary screen, cell-based, PathHunter beta-arrestin, luminescence; G-protein coupled receptor 151 (Homo sapiens), Q8TDV0; activation, % at 11.2 µM; PathHunter beta-arrestin GPR151 cells; AID 1508602, 2020; 1% of 650,000 active; in the data active = activation above about 4.9%;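 note: 0% = median of compound wells and 100% = cells with positive control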
TEAD-YAP inh = TEAD-YAP interaction inhibition, primary screen, TEAD-YAP interaction inhibitor project, luminescence, HEK-TIYL cells | 1.4% of 640,000 active | TEAD-Gal4/YAP UAS-luciferase luminescence | AID 1259422, 2018 | inhibition, % at 9.12 µM; in the data active = inhibition above about 32%;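 note: 0% = median of test compound wells and 100% = reference inhibitor wells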
MITF primary = MITF inhibitors, primary screen, biochemical, AlphaScreen, human. AlphaScreen MITF homodimerization, bead proximity signal. 0.91% of 650,000 active. Microphthalmia-associated transcription factor (Homo sapiens), O75030. inhibition, % at 2.6 µM; in the data active = inhibition above about 50%;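 note: 0% = vehicle wells with protein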
* marks the source's active call; other numbers are inactive results. A selection: hits, their analogues and other compounds. The true share with any hit is near 3.5%.

SMILES	FBW7 activator	GPR151 activ	TEAD-YAP inh	MITF primary
CCOC(=O)c1[nH]c(C)c(C(=O)c2ccc(C)cc2)c1C	0	1	34*	6
COc1cc(OC)cc(C2=NC3(CCCCC3)NC2=O)c1	2.1*	1	3	-8
CCOC(=O)C(C#N)=C(c1ccccc1)c1ccccc1	0	0	5	-8
O=c1[nH]cccc1-c1nc2ccc(Cl)cc2s1	0	-2	78*	-4
CNC(=O)c1c(NC(=O)c2ccccc2)sc2c1CCC(C(C)(C)C)C2 (stereo not given)	0	0	-22	9
NC(=O)c1ccccc1Nc1cc(Nc2ccc(-n3cnc(N4CCOCC4)n3)cc2)ncc1C(F)F	0	1	42*	12
Cc1ccc(-n2ncc3c(Oc4ccc(F)cc4)ncnc32)cc1	0	0	58*	-1
Cc1ccc(NC(=O)c2cc([N+](=O)[O-])ccc2O)cc1	0	-10	76*	26
CCOC(=O)CN1CCN(c2ccc(-c3cccc(OC)c3)cn2)CC1	0	0	71*	3
c1ccc(-n2cnc3c(NCc4nc5ccccc5[nH]4)nc(Nc4ccc(-n5ccnc5)cc4)nc32)cc1	0	-1	57*	2
O=C(Nc1ccccc1OC(F)F)c1ccc(F)cc1	0	1	-18	7
CCOC(=O)C1=CN(Cc2ccc(OC)cc2)C=C(C(=O)OCC)C1c1ccccc1OC	0	1	-3	2
O=C(CSc1nnc(-c2cccnc2)o1)c1ccc2ccccc2c1	0	0	-2	0
COc1ccc(CCNC(=O)CSc2ccc3nnc(-c4ccccc4)n3n2)cc1OC	2.7*	3	18	14
c1ccc(-n2cnc3c(Nc4ccc(N5CCOCC5)cc4)nc(Nc4nccc5ccccc45)nc32)cc1	0	1	43*	16
CCCNc1nc(-c2ccc(C(N)=O)cc2)nc2c1ncn2-c1ccccc1	0	1	52*	-7
CC1CCCN(C(=O)c2ccc3c(=O)n(Cc4ccc(Cl)cc4)c(=S)[nH]c3c2)C1 (stereo not given)	0	-1	-6	3
O=C1c2ccccc2C(=O)C12OC(c1ccc(Br)cc1)C1(C(=O)c3ccccc3C1=O)C2c1ccc(F)cc1 (stereo not given)	0	0	-5	63*
O=C(Cn1cnc2ccccc21)Nc1ccc(SC(F)F)cc1	0	1	34*	7
Cc1cccc(-c2noc(CNC(=O)C(C)(C)C)n2)c1	0	-2	-10	15
CCOC(=O)c1c(C)n(C)c2c1cc(OC(=O)Cc1ccccc1)c1ccccc12	0	0	-6	-16
O=C(O)c1ccccc1-c1cc(C(=O)O)c2cc(Br)ccc2n1	0	-1	11	1
CCS(=O)(=O)N1CCN(Cc2cc(OC)c(O)c(OC)c2)CC1	0	1	9	37
CC(=O)NC1=C(N(C)C)C(=O)c2ccccc2C1=O	0	0	-5	-4
CC1(Cc2cccc(C#N)c2)C(=O)Nc2ccc(F)cc21 (stereo not given)	0	5	2	-4
SMILES	FBW7 activator	GPR151 activ	TEAD-YAP inh	MITF primary
COc1cc(/C=C2\Oc3c(ccc(O)c3CN3CCCCC3)C2=O)cc(OC)c1OC	0	2	32*	13
COc1ccc(N2C(N)=C(C#N)C(c3ccc(F)cc3)C3=C2CCCC3=O)cc1 (stereo not given)	0	-2	51*	6
Cc1c(NS(=O)(=O)c2ccccc2)ccc([N+](=O)[O-])c1C	0	0	-10	5
CC1=C(C(=O)Oc2ccccc2)C2(C)C3C(=O)N(c4ccc(C)cc4)C(=O)C3C1C1C(=O)N(c3ccc(C)cc3)C(=O)C12 (stereo not given)	0	-2	8	-5
COc1ccc(N2C(=O)CSC2c2ccccc2Br)cc1 (stereo not given)	0	0	-1	2
CN(C)CCN(CC1CCCC1)C(=O)Nc1ccc(-c2cn[nH]c2)cc1N(C)CCN(C)C	0	1	36*	12
CN(C)N1C(N)=C(C#N)C(c2ccc(C(F)(F)F)cc2)C2=C1CCCC2=O (stereo not given)	2.1*	1	-23	-10
O=C(COc1ccc(Br)cc1)Nc1ccccc1CO	0	0	-11	12
CC(=O)N1C(=O)/C(=C(/C#N)C(=O)NCCc2ccccc2)c2ccccc21	0	-1	7	5
CC1=C(C(=O)OC2CCCCC2)C(c2cccnc2)C2=C(CC(c3ccc(Cl)cc3)CC2=O)N1 (stereo not given)	0	0	38*	-4
COc1cccc(NC(=O)CSc2cn(CC(=O)N3CCOCC3)c3ccccc23)c1	1	0	2	0
C=CCC1S/C(=N\N=C\c2cccc([N+](=O)[O-])c2)NC1=O (stereo not given)	2.3*	0	5	9

Screening data as filed in PubChem BioAssay.
